PubChem BioAssay

Target: Torsin-1A (Homo sapiens) (UniProt O14656)
Test: small-molecule binders of mutant TOR1A in lysate, primary screen, cell lysate, small-molecule microarray, COS7 lysate, 635/667 nm fluorescence (AID 1150);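 note: score pools 667 nm emission and signal to noise measuring lysate protein binding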
Conditions: COS7 hTOR1A mutant lysate, 635 nm fluorescence, higher = more signal

Chain of Torsin-1A (Homo sapiens) (O14656 whole entry, looked up): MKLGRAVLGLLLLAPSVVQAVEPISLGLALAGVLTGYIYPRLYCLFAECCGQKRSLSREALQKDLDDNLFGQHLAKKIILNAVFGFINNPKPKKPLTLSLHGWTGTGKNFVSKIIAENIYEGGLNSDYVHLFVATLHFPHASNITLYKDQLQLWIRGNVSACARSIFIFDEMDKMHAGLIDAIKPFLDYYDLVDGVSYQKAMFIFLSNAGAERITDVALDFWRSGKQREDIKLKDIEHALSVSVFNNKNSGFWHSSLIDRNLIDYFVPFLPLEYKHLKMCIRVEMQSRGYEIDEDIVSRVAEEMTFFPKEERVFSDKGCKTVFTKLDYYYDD

Row | Structure (SMILES) | composite z-score
1 | CC1(C)[C@@H]2CC(C(O)C3C=CC4C(=O)N(c5ccccc5)C(=O)C4N3Nc3ccc([N+](=O)[O-])cc3)=C[C@H]1C2 (some centres undefined) | 0.537
2 | COc1ccccc1CN1C(=O)c2ccccc2[C@@]2(Cc3ccccc3N(CC(C)C)C2=O)[C@@H]1c1ccc(CO)cc1 | -0.0676
3 | CC1CC/C=C\[C@H]2OC34C=CCN(C(C)(C)C)C(=O)[C@H]3N(C(C)CO)C(=O)[C@@H]4C2C(=O)O1 (some centres undefined) | -0.441
4 | O=C(NCCO)C1=C[C@H](Oc2ccccc2I)[C@@H](O)[C@H](N(Cc2ccco2)C(=O)Cc2ccccc2)C1 | 0.0805
5 | CN(C)CCCC[C@@H]1NC(=O)[C@H]2C[C@@H](C(=O)NCCCCCCN)[C@@H](c3ccc(O)cc3)N2C1=O | 0.755
6 | COC(=O)C(CC#Cc1ccc2c(c1)[C@]1(C(=O)N2)[C@H](c2ccc(OCCO)cc2)N2[C@H](c3ccccc3)[C@H](c3ccccc3)OC(=O)[C@H]2[C@@H]1C(=O)N1CCc2cc(OC)c(OC)cc2C1)C(=O)OC | 0.623
7 | [N-]=[N+]=Nc1ccccc1[C@H]1OC(c2ccc(OCCCO)cc2)=N[C@@]1(CCS(=O)(=O)c1ccccc1)C(N)=O | 0.356
8 | COC(=O)[C@@]1(Cc2ccc(F)cc2)[C@H]2c3cc(C(=O)N(C)C)n(Cc4ccccc4)c3C[C@H]2CN1C(=O)c1ccccc1 | 0.099
9 | COc1cc(COC(C)=O)ccc1OC(C)=O | 0.141
10 | CN1C(=O)C2C=CC(C(O)C#Cc3ccccc3)N(N3CCCCC3)C2C1=O (centres undefined) | 1.79
11 | NC(=O)NCC#Cc1ccc2c(c1)[C@]1(C(=O)N2)[C@H](C(N)=O)[C@H]2C(=O)O[C@H](c3ccccc3)[C@H](c3ccccc3)N2[C@@H]1c1ccc(O)cc1 | 1
12 | CO[C@H]1O[C@H](CO)[C@@H](OC(=O)Nc2ccc(Oc3ccccc3)cc2)[C@H](OC(=O)Nc2ccc3c(c2)OCO3)[C@H]1OC(=O)Nc1ccc2c(c1)OCO2 | 0.661
13 | CC(C)NC(=O)[C@@H]1c2ccccc2C(=O)N(C2Cc3ccccc3C2)[C@H]1c1ccc(CO)cc1 | 0.474
14 | CCCc1cc2c(n1Cc1cc(F)cc(F)c1)C(C)C1CN(C(=O)c3ccccc3)C(C)(C(=O)OC)C21 (centres undefined) | 1.58
15 | [N-]=[N+]=Nc1ccccc1[C@@H]1OC(c2ccc(OCCCO)cc2)=N[C@]1(CCS(=O)(=O)c1ccccc1)C(N)=O | 0.91
16 | O=C1c2ccccc2[C@](Cc2ccccc2I)(C(=O)NCCN2CCOCC2)[C@H](c2ccc(CO)cc2)N1Cc1ccccc1Cl | 0.244
17 | O=C(N1CCCCC1)[C@]1(Cc2ccccc2)N=C(c2ccc(OCCCO)cc2)O[C@@H]1c1ccccc1 | 0.0081
18 | CC(=O)NCCCC[C@@H]1NC(=O)[C@H]2C[C@@H](C(=O)NCCCCCCNC(=O)CS)[C@@H](c3ccc(O)cc3)N2C1=O | 2.14
19 | O=C(CS)NCCCCCCNC(=O)[C@@H]1C[C@@H]2C(=O)NCC(=O)N2[C@@H]1c1cccc(OCCO)c1 | 1.28
20 | CC[C@@H]1C=C(C(=O)O)[C@H](c2ccc(Br)cc2)N1S(=O)(=O)c1ccc(C)cc1 | 0.233
21 | CCOC(=O)C[C@H]1[C@H](OC(=O)c2ccccc2-c2ccccc2)[C@@H](NC(=O)CC(C)C)c2cc(OCCCO)ccc2N1C(=O)Cc1ccc(OC)cc1 | 0.199
22 | CCCC[C@@H]1C[C@H]1[C@@H](NC(=O)c1cccs1)c1ccc(-c2ccccc2)cc1 | -0.0352
23 | COc1ccc(-c2cc3c(c(-c4ccc(Oc5ccccc5)cc4)n2)[Si](C(C)C)(C(C)C)OC3)cn1 | -0.336
24 | CC(C)C(=C=CC[C@@H](O)c1ccc(OCCO)cc1)C[C@@H](O)COCc1ccccc1 | -0.208
